Test results: PubChem BioAssay
Active and inactive are the calls of the source.

Tests used:
[1] = biological target: Albumin (Bos taurus) (UniProt P02769); experiment: compounds binding labelled BSA control protein – biochemical, small-molecule microarray, Alexa647 label, 635/667 nm fluorescence, artefact control for SMM control protein annotation, profiling panel (AID 1118); conditions: BSA-A647 binding, fluorescence 635 nm, higher = more signal;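 note: score merges 667 nm emission intensity and signal-to-noise per printed compound spot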
Sequence of Albumin (Bos taurus) (P02769 whole entry, looked up): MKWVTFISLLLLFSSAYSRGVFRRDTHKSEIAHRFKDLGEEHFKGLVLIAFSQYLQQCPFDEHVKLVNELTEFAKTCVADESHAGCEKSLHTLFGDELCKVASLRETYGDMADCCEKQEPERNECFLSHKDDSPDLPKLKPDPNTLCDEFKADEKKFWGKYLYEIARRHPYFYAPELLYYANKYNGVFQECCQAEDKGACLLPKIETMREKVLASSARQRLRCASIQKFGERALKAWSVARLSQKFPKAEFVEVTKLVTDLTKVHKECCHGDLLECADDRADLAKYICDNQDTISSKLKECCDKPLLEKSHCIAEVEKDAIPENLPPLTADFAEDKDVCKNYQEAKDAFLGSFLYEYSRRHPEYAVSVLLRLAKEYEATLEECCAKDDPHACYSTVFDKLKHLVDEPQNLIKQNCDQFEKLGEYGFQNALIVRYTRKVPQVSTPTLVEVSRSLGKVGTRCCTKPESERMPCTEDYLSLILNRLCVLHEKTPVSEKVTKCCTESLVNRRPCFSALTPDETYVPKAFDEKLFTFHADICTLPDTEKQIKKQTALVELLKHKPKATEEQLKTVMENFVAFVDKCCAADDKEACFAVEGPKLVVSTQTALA

[2] = probe aXIP binding to arrayed compounds – biochemical, NeuroSMM set, 635/667 nm fluorescence, primary screen (AID 1119); conditions: small-molecule microarray, higher = more signal, called active from +8 up or from −8 down;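 note: probe is the protein aXip251-270 applied at 1 µg/mL to compound-printed slides; binding of probe to printed compounds measured as 667 nm fluorescence plus signal to noise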
[3] = probe aNOTCH3 binding on compound microarray – biochemical, small-molecule microarray, 635/667 nm fluorescence, primary screen (AID 1120); conditions: higher = more signal;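 note: probe is a biotin-tagged antibody raised against NOTCH3 rather than NOTCH3 protein; score merges spot fluorescence near 667 nm with spot signal to noise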
[4] = probe aNOTCH2 binding on compound microarray – biochemical, small-molecule microarray, 635/667 nm fluorescence, primary screen (AID 1121); conditions: higher = more signal;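 note: score merges feature fluorescence read at 667 nm with its signal to noise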
[5] = biological target: Carbonic anhydrase 2 (Homo sapiens) (UniProt P00918); experiment: compounds binding carbonic anhydrase 2 – biochemical, small-molecule microarray, Alexa647-labelled CAII, profiling panel (AID 1122); conditions: CAII-A647 binding fluorescence, higher = more signal
[6] = COS7 lysate on small-molecule microarray, probe aHis, 635 nm (AID 1123); conditions: COS7 cell lysate, fluorescence, higher = more signal;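 note: z-score combines 667nm fluorescence intensity with signal-to-noise per printed compound spot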
[7] = probe aLAP1 signal on lysate-treated microarray – cell lysate, small-molecule microarray, COS7 lysate, primary screen (AID 1124); conditions: probe aLAP1, fluorescence, higher = more signal;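 note: lysate comes from COS7 cells expressing LAP1 and is applied at 0.3 µg/mL; score merges spot fluorescence near 667 nm with signal-to-noise over triplicate slides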
[8] = test system: Sam68 (KHDRBS1); experiment: compounds binding KHDRBS1 protein – biochemical, small-molecule microarray, 635 nm fluorescence, primary screen (AID 1125); conditions: higher = more signal;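 note: score merges 667 nm channel intensity with signal to noise over triplicate slides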
[9] = test system: Chordin-like protein 2 (CHRDL2); experiment: compounds binding chordin-like 2 – biochemical, small-molecule microarray, 635 nm fluorescence, primary screen (AID 1126); conditions: fluorescence 635 nm, higher = more signal;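 note: printed compound slides probed with Chrdl2 protein at 4 µg/mL for 1 h at 4 C; score merges 667 nm emission intensity with signal to noise over three replicate slides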
[10] = biological target: Concanavalin-A (Canavalia ensiformis) (UniProt P02866); experiment: compounds binding concanavalin A lectin – biochemical, small-molecule microarray, Alexa647 label, 635 nm, artefact control for SMM control protein annotation, primary screen (AID 1127); conditions: ConA-A647 binding fluorescence, higher = more signal;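 note: z combines 667 nm emission intensity with signal-to-noise across three replicate slides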
Sequence of Concanavalin-A (Canavalia ensiformis) (P02866 whole entry, looked up): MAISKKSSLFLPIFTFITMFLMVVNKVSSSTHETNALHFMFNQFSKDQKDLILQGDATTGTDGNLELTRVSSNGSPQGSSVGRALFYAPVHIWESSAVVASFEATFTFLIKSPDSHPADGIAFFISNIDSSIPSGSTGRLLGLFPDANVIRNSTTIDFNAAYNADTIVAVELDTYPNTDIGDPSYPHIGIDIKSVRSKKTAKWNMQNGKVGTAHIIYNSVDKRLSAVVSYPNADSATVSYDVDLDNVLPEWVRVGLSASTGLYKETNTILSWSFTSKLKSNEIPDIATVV

Row | Compound | composite z-score [1] | composite Z-score [2] | composite z-score [3] | composite z-score [4] | composite z-score [5] | composite z-score [6] | composite z-score [7] | composite z-score [8] | composite z-score [9] | composite z-score [10]
1 | C[C@@]1([C@@H](NC(=O)c2cccs2)c2ccc(-c3ccccc3)cc2)C[C@H]1C1CCCCC1 | 0.0881 | 0.0169 (inactive) | -0.0027 | -0.343 | 0.786 | 3.02 | -0.165 | -0.307 | -0.237 | -0.419
2 | COC(=O)[C@@]1(Cc2ccc(OC)cc2)[C@H]2c3cc(C(=O)N4CCCC4)n(CCF)c3C[C@H]2CN1C(=O)c1ccccc1 | 0.978 | 0.573 (inactive) | 1.97 | 1.15 | 0.755 | 3.15 | 0.478 | 0.757 | -0.258 | 0.99
3 | O=C1O[C@H](c2ccccc2)[C@H](c2ccccc2)N2[C@H]1[C@@H](C(=O)N1CCN(c3ncccn3)CC1)[C@]1(C(=O)Nc3ccc(C#CCCO)cc31)[C@H]2c1ccccc1OCCO | 0.759 | -0.215 (inactive) | -0.0918 | -0.0533 | 0.556 | 2.03 | 1.38 | 1.3 | 0.231 | 1.11
4 | C[N+](C)(C)CCCC[C@@H]1NC(=O)[C@H]2C[C@@H](C(=O)NCCCCCCN)[C@@H](c3cccc(OCCO)c3)N2C1=O | 0.149 | 0.514 (inactive) | 0.536 | 0.198 | 0.752 | 2.07 | 1.04 | 1.3 | 0.886 | 0.936
5 | CCCN1C(=O)[C@@]2(Cc3ccccc3)N=C(c3ccc(OCCCO)cc3)O[C@H]2c2ccccc21 | 0.508 | 0.72 (inactive) | 0.204 | 0.0055 | 0.329 | 2.69 | 0.688 | 1.3 | 0.804 | 0.96
6 | C=CCC(OC(C)=O)[C@@H]1[C@@H](N(Cc2cccc3ccccc23)C(=O)Cc2ccc(F)cc2)c2cc(OCCCO)ccc2N1C(=O)Cc1ccc(OC)cc1 (stereo not given in full) | 0.006 | -0.328 (inactive) | -0.0454 | -0.119 | 0.191 | -0.0343 | -0.238 | 0.191 | 0.0157 | 1.03
7 | COc1cc2c(cc1OC)CN(C(=O)[C@@H]1[C@H]3C(=O)O[C@H](c4ccccc4)[C@H](c4ccccc4)N3[C@H](c3ccc(O)cc3)[C@@]13C(=O)Nc1ccc(C#CCNC(N)=O)cc13)CC2 | 0.0738 | 0.507 (inactive) | 0.114 | -0.182 | -0.0348 | 0.276 | 1.06 | 0.425 | 0.498 | 0.826
8 | COC(=O)[C@]1(Cc2ccccc2CN=[N+]=[N-])N=C(c2ccc(OCCCO)cc2)O[C@@H]1c1ccccc1CN=[N+]=[N-] | -0.204 | -0.206 (inactive) | -0.0984 | -0.0079 | 0.651 | 1.75 | 0.838 | 0.877 | 0.31 | 0.951
9 | COc1ccc([Si](C)(C)[C@H]2[C@H](CC(=O)N3CCC[C@H]3CO)O[C@@]3(C(=O)N(Cc4ccc(N5C(=O)c6cccc7cccc5c67)cc4)c4ccccc43)[C@@H]2C)cc1 | 0.121 | 0.829 (inactive) | 0.171 | -0.146 | 0.409 | 1.23 | 0.206 | 1.29 | 0.634 | 1.13
10 | COC(=O)C(CC#Cc1ccc2c(c1)[C@]1(C(=O)N2)[C@H](c2ccc(O)cc2)N2[C@H](c3ccccc3)[C@H](c3ccccc3)OC(=O)[C@H]2[C@@H]1C(N)=O)C(=O)OC | -0.999 | -0.421 (inactive) | -0.256 | -0.118 | -0.669 | -0.43 | -0.404 | -1.43 | -2.25 | -1.3
11 | CC1C=C(CCCO)C=C(C(=O)OCCS(C)(=O)=O)C(C(=O)OCCS(C)(=O)=O)=CN1Cc1cccc(OC(F)(F)F)c1 (stereo not given) | 1.03 | -0.115 (inactive) | 0.0929 | 0.0231 | 0.749 | 2.22 | 1.11 | 1.21 | -0.815 | 1.08
12 | [N-]=[N+]=Nc1ccccc1C[C@]1(C(=O)NCCN2CCOCC2)N=C(c2ccc(OCCCO)cc2)O[C@H]1c1ccccc1N=[N+]=[N-] | 0.892 | 0.241 (inactive) | 0.505 | 0.141 | 0.584 | 2.84 | 0.505 | 1.29 | 0.415 | 1.15
13 | COc1ccc(CCNC(=O)[C@@H]2c3ccccc3C(=O)N(Cc3ccccc3C(F)(F)F)[C@H]2c2ccc(CO)cc2)cc1 | -0.187 | 1.36 (inactive) | -0.246 | -0.0664 | 0.466 | 1.29 | 0.57 | 0.501 | -1.34 | -0.272
14 | NC(=O)[C@H]1[C@@H]2C(=O)O[C@@H](c3ccccc3)[C@@H](c3ccccc3)N2[C@@H](c2ccc(O)cc2)[C@]12C(=O)Nc1ccc(C#CC3(O)CCCCCC3)cc12 | 0.0474 | 0.467 (inactive) | 0.205 | -0.0859 | 0.51 | 2.63 | 0.807 | 1.29 | 0.412 | 1.12
15 | CC1=C2[C@@H](CCc3ccccc3)OB(O)C[C@@H]2[C@@H]2C(=O)C=CC(=O)[C@@H]2C1 | 0.393 | 1.64 (inactive) | -0.0677 | 0.0777 | 0.298 | -0.0088 | 0.0435 | 1.01 | 0.483 | 0.793
16 | CC(C)N1C(=O)c2ccccc2[C@](C)(C(=O)O)[C@@H]1c1ccc(CO)cc1 | 0.401 | -0.158 (inactive) | -0.103 | 0.16 | 0.326 | 0.119 | 0.755 | -0.769 | -1.49 | -0.0545
